In PubChem BioAssay (NCATS):
Records with an inconclusive call do not appear. The source made the active and inactive calls. Calls come from the whole dose curve; as a rule, active = well fitted curve in the direction sought with a large enough effect; inconclusive = small, poorly fitted or top-dose-only effect, or another doubt; inactive = no such curve, though single readings can be large; an effect the other way counts as inactive or inconclusive.

What was measured:
[1] = MultiTox-Fluor Cytotoxicity Assay - LYMP1-003 - Live Cells (AID 962);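 note: cells exposed to compound for 16 hours at 37 °C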
Summary of the method: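 LYMP1-003 lymphoblastoid cells, 2500/well in complete medium, treated 16 h at 37 C; live-cell protease cleavage of GF-AFC read by fluorescence (Ex/Em 405/510) after 60 min reagent; AC50 from Hill fits of concentration-response.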

[2] = Cell Viability - LYMP1-003 - Assay at 24 hr (AID 963)
Summary of the method: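 Human lymphoblastoid LYMP1-003 cells, 2500/well, treated 24 h at 37 C in complete medium. Viability read as intracellular ATP by CellTiter-Glo luminescence after 30 min at room temperature; AC50 from Hill-equation fits of qHTS concentration-response.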

[3] = Cell Viability - LYMP1-003 - Assay at 40 hr (AID 964); note: nearly all actives have a fitted effect of over 60% in size
Summary of the method: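 LYMP1-003 human lymphoblastoid cells, 2500/well, preincubated 5 h at 37 C, then treated with compound for 40 h at 37 C. Intracellular ATP read by CellTiter-Glo luminescence after 30 min at room temperature; AC50 from Hill-equation fits.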

[4] = Cell Viability - LYMP2-003 (AID 965);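 note: cells exposed to compounds for 24 h before reading; nearly all actives have a fitted effect of over 50% in size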
Summary of the method: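 CellTiter-Glo luminescence (cellular ATP) after 24 h compound exposure at 37 C in complete medium; 2500 cells/well, 5 h settling beforehand. Concentration-response fitted to standard Hill equation for AC50. Tetraoctylammonium bromide served as positive control.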

[5] = Cell Viability - LYMP2-004 (AID 966); note: nearly all actives have a fitted effect of over 65% in size
Summary of the method: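 Lymphoblastoid LYMP2-004 cells, 2500 per well, were preincubated for 5 hr and then treated with compound for 24 h at 37 C in complete medium. Viability was read as cellular ATP by CellTiter-Glo luminescence, and AC50 values were taken from Hill fits to concentration-response data.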

[6] = Cell Viability - LYMP2-005 (AID 967)
Summary of the method: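 Steps: seed 2500 LYMP2-005 cells/well, incubate 5 h at 37 C, add compound, incubate 24 h at 37 C, add CellTiter-Glo, wait 30 min at RT, read luminescence. Concentration-response data fitted to Hill equation for AC50.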

[7] = Cell Viability - LYMP2-009 (AID 968); note: nearly all actives have a fitted effect of over 55% in size
[8] = Cell Viability - LYMP2-011 (AID 969); note: nearly all actives have a fitted effect of over 60% in size
Summary of the method: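 2500 cells/well in complete medium, compound-treated 24 h at 37 C. Viability read as intracellular ATP by CellTiter-Glo luminescence after 30 min at room temperature. AC50 from Hill fits of qHTS concentration-response data.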

[9] = Cell Viability - LYMP2-013 (AID 970); note: nearly all actives have a fitted effect of over 55% in size
Summary of the method: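 Human lymphoblastoid LYMP2-013 cells, 2500/well, treated 24 h at 37 C in complete medium; viability as intracellular ATP by CellTiter-Glo luminescence after 30 min. AC50 from Hill fits of qHTS concentration-response.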

[10] = Cell Viability - LYMP2-015 (AID 971); note: nearly all actives have a fitted effect of over 55% in size
Summary of the method: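 LYMP2-015 human lymphoblastoid cells (2500/well) in complete medium, compound-treated 24 h at 37 C; viability read as cellular ATP by CellTiter-Glo luminescence after 30 min at room temperature. AC50 from Hill-equation fits of qHTS concentration-response data.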

[11] = Cell Viability - LYMP2-017 (AID 972); note: nearly all actives have a fitted effect of over 55% in size
Summary of the method: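 LYMP2-017 human lymphoblastoid cells (2500/well) settled 5 hr at 37 C, then exposed to compound 24 hr at 37 C in complete medium. Viability taken as intracellular ATP by CellTiter-Glo luminescence after 30 min at RT; AC50 from Hill fits.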

[12] = Cell Viability - LYMP2-019 (AID 973); note: nearly all actives have a fitted effect of over 55% in size
Summary of the method: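 Human lymphoblastoid LYMP2-019 cells (2500/well) preincubated 5 h at 37 C, then treated 24 h at 37 C in complete medium. Viability by CellTiter-Glo ATP luminescence after 30 min at room temperature; AC50 from Hill fits.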

[13] = Cell Viability - LYMP2-021 (AID 974)
Summary of the method: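 Human lymphoblastoid LYMP2-021 cells, 2500/well in complete medium, treated 24 hours at 37 C. Intracellular ATP by CellTiter-Glo luminescence (30 min, RT); AC50 from Hill fits of concentration-response.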

[14] = Cell Viability - LYMP2-023 (AID 975); note: nearly all actives have a fitted effect of over 55% in size
Summary of the method: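 LYMP2-023 human lymphoblastoid cells, 2500/well, preincubated 5 hr at 37 C, then compound-treated 24 hr at 37 C in complete medium. CellTiter-Glo luminescence (ATP) after 30 min at room temperature; AC50 from Hill-equation fits; tetraoctylammonium bromide positive control.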

[15] = Cell Viability - LYMP2-002 (AID 977)
Summary of the method: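 Luminescent ATP readout (CellTiter-Glo, 30 min room temperature) after 24 h compound exposure at 37 C of a human lymphoblastoid line, 2500 cells/well. AC50 values derived by standard Hill fitting of qHTS concentration-response data.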

[16] = Cell Viability - LYMP2-006 (AID 978); note: nearly all actives have a fitted effect of over 60% in size
Summary of the method: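 qHTS, 1536-well; 2500 cells/well, 5 hr 37 C; cpd 24 hr 37 C; CellTiter-Glo 30 min RT; luminescence. Tetraoctylammonium bromide pos. ctrl. AC50 via Hill eqn.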

[17] = Cell Viability - LYMP2-008 (AID 980); note: nearly all actives have a fitted effect of over 60% in size
Summary of the method: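 LYMP2-008 lymphoblastoid cells (2500/well) plated 5 h, then treated 24 h at 37 C in complete medium. Viability read as intracellular ATP by CellTiter-Glo luminescence after 30 min at room temperature; AC50 from Hill fits.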

[18] = Cell Viability - LYMP2-012 (AID 982)
[19] = Cell Viability - LYMP2-014 (AID 983); note: nearly all actives have a fitted effect of over 50% in size
Summary of the method: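 LYMP2-014 human lymphoblastoid cells, 2500/well, treated 24 h at 37 C in complete medium; viability by CellTiter-Glo ATP luminescence after 30 min at room temperature. AC50 from Hill fits of qHTS concentration-response; tetraoctylammonium bromide positive control.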

[20] = Cell Viability - LYMP2-016 (AID 984); note: nearly all actives have a fitted effect of over 55% in size
Summary of the method: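 qHTS, 1536-well: 2500 LYMP2-016 cells/well, 5 hr 37 C, compound added, 24 hr 37 C, CellTiter-Glo 30 min RT, luminescence. Tetraoctylammonium bromide positive control. AC50 via Hill fit.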

Measured: Potency
Potency is the fitted concentration of half-maximal effect.

O=C(O)/C=C\C(=O)O
inactive: all assays above

CN1CCC[C@H]1c1cccnc1
inactive: all assays above

Nc1ccc(O)c(C(=O)O)c1
inactive: all assays above

c1cnc2c(c1)ccc1cccnc12
active: [3] 7940 nM

S=c1[nH]c2ccccc2s1
inactive: all assays above

C#C[C@]1(O)CC[C@H]2[C@@H]3CCc4cc(O)ccc4[C@H]3CC[C@@]21C
not listed: [3] | [6]
inactive: all other assays above

CN(C)CCC(c1ccc(Cl)cc1)c1ccccn1 (stereo not drawn)
not listed: [10] | [18]
inactive: all other assays above

CCCCCCCCCCCCCCCCCC(=O)O
inactive: all assays above

O=C1CN(/N=C/c2ccc([N+](=O)[O-])o2)C(=O)N1
inactive: [4] | [6] | [18]

CN(C)c1ccc(N=NS(=O)(=O)O)cc1
inactive: all assays above

N=C1N=C(N)c2cc3ccccc3cc21
active: [1] 50100 nM | [2] 50100 nM | [3] 39800 nM | [4] 39800 nM | [5] 39800 nM | [6] 39800 nM | [7] 39800 nM | [8] 39800 nM | [9] 39800 nM | [10] 50100 nM | [11] 39800 nM | [13] 39800 nM | [14] 39800 nM | [16] 50100 nM | [17] 39800 nM | [18] 39800 nM | [19] 39800 nM | [20] 39800 nM

Nc1ccc([N+](=O)[O-])cc1O
inactive: all assays above

CN(C)c1ccc(C(=C2C=CC(=[N+](C)C)C=C2)c2ccccc2)cc1
active: [1] 2000 nM | [2] 2000 nM | [3] 631 nM | [4] 501 nM | [5] 316 nM | [6] 501 nM | [7] 398 nM | [8] 316 nM | [9] 501 nM | [10] 316 nM | [11] 501 nM | [12] 501 nM | [13] 398 nM | [14] 398 nM | [15] 398 nM | [16] 501 nM | [17] 316 nM | [18] 158 nM | [19] 251 nM | [20] 501 nM
